Shown are actives, neighbours in structure and some others; about 7.8% of the full set was active somewhere.
HCMV antiviral = inhibitors of human cytomegalovirus | HFF cells, HCMV-luciferase reporter, 72 h; hits give low values | activity change, negative = inhibition, % at 57.5 µM | 410,000 tested, 4.5% active | AID 1259415; in the data active = activity change below about -60%; inconclusive = no clear call, values can overlap the other calls; inactive = above about -39%
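After 16 h attachment at 37C, HFF cells received test compound and HCMV-luciferase (1 PFU/cell); reporter luminescence read 72 h later, data normalized against buffer-only and known inhibitor Salinomycin.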
VACV mCherry inh = inhibitors of vaccinia virus infection (mCherry reporter signal); Vaccinia virus mCherry reporter infection, fluorescence; Potency, µM (top dose mostly 36.5 µM), without a hit: at the highest dose activity change, negative = inhibition, most hits filed as inhibitors; 310,000 tested, 0.63% active; AID 720579; calls by dose curve; tested in A549 cells; also: potency is read from the fitted curve at half-maximal effect; nearly all actives have a fitted effect of over 35% in size
LASV entry inh = blocks Lassa virus binding to or entry into cells. Lassa virus pseudotype entry inhibition, cell reporter. Potency, µM (highest dose often 37.9 µM), inactives show at the top dose activity change, negative = inhibition, hits mostly inhibitors. 300,000 tested, 1.2% active; calls by dose curve; tested in HEK293 cells; also: potency is read from the fitted curve at half-maximal effect; nearly all actives have a fitted effect of over 50% in size
HCV inhibitor = blocks hepatitis C virus. AID 651820. Huh7.5.1 HCVcc-Cre infection, luciferase reporter, 44 h. Potency, µM (highest dose often 41.8 µM), inactives show at the top dose activity change, negative = inhibition, usual class: inhibitors. 340,000 tested, 3.4% active; active = well fitted inhibition curve with a large enough effect; inconclusive = small, poorly fitted or top-dose-only effect, or another doubt; inactive = no such curve, though single readings can be large or run the other way; also: potency is read from the fitted curve at half-maximal effect
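Luciferase read-out (15 sec integration) after a 15 min room-temperature substrate step quantifies HCVcc-Cre infection. Cells, 1,000 per well, had compound added 4 h post-plating, then virus at ~0.5 moi, and were cultured 44 h.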
Marburg entry inh = inhibitors of Marburg virus binding or cell entry | 300,000 tested, 1.8% active | Marburg virus pseudotyped entry inhibition, cell reporter | Potency, µM (top dose mostly 37.8 µM), inactives show at the highest dose activity change, negative = inhibition, usual class: inhibitors; calls by dose curve; tested in HEK293 cells; also: potency is read from the fitted curve at half-maximal effect
Vaccinia Venus = inhibitors of vaccinia virus (Venus reporter); Vaccinia virus Venus reporter expression, fluorescence; 330,000 tested, 0.46% active; Potency, µM (highest dose often 36.5 µM), for the others: at the highest dose activity change, negative = inhibition, usual class: inhibitors; AID 720580; calls by dose curve; tested in A549 cells; also: potency is read from the fitted curve at half-maximal effect; nearly all actives have a fitted effect of over 30% in size
* marks the source's active call; other numbers are inactive results; i = inactive; ? = inconclusive; / = not tested or not shown; + = active, no number; ! = not active in a repeat; [ ] = remark or other dose. % is scaled to controls: 0 for no effect and ±100 for the full control effect.

SMILES	HCMV antiviral	VACV mCherry inh	LASV entry inh	HCV inhibitor	Marburg entry inh	Vaccinia Venus
O=C(Nc1ccc(Cl)cc1)C1CCN(S(=O)(=O)c2ccc(Br)s2)CC1	-96*	-25%	?	/	-15%[46.1 µM]	-14%
Cc1cc(NC(=O)c2ccccc2F)n(-c2nc3ccccc3[nH]2)n1	0	/	0%	?	-19%	/
COc1ccc(CCNC(=O)CSc2nc3ccccc3nc2Cc2ccc(C)cc2)cc1OC	-12	-22%	-4%[46.1 µM]	/	?	-13%
CCOc1cc(NC(=S)NC)c(OCC)cc1NC(=O)c1cccs1	-9	-18%	/	?	-6%	0%
CC(C)(C)OC(=O)/C=C/[C@@H]1Cc2cc(C(F)(F)F)ccc2N1	14	/	/	/	/	/
CN=C(NC#N)NCCSCC1N=CN=C1C (stereo not given)	/	/	/	/	7%	/
CN(C)c1ccc(Nc2ncnc3c2c(-c2ccccc2)cn3-c2cccc(Cl)c2)cc1	?	1%	3%[46.1 µM]	/	/	-7%
Cc1ccc2c(c1)c(=O)c1ccccc1n2CCCC(=O)Nc1ccc(Cl)c(Cl)c1	-37	-25%	-11%[46.1 µM]	/	/	-27%
COc1ncccc1C(=O)N1CCOc2ccc(C(O)C(c3ccccc3)c3ccccc3)cc2C1 (stereo not given)	/	-19%	/	/	/	-14%
C[C@H]1CCCCO[C@H](CN(C)CC2CCCCC2)[C@@H](C)CN([C@@H](C)CO)C(=O)c2cc(NS(=O)(=O)c3ccccc3)ccc2O1	-63*	-6%	/	/	/	?
CCc1ccccc1NS(=O)(=O)c1ccc2c(c1)OCC(C(=O)N1CCCC1)O2 (stereo not given)	-20	-4%	-2%[46.1 µM]	/	/	-13%
O=C(c1ccco1)N(CCC(c1ccccc1)c1ccco1)Cc1ccc(F)cc1 (stereo not given)	20	/	23µM*	?	?	/
C(=C\c1sc(Nc2ccccc2)n[n+]1-c1ccccc1)/c1ccccc1	-4	?	/	-2%	/	8.9µM*
CN(C)c1ccc(/C=C/c2cc[n+](C)cc2)cc1	-101*	86%	?	1.8µM*	?	i
CCn1c2ccccc2c2cc(/C=N/NC(=O)c3cc(O)cc(O)c3)ccc21	-16	-9%	?	?	?	0%
O=C(CSC1=Nc2ccccc2C2=NC(Cc3ccccc3)C(=O)N12)Nc1cccc(Cl)c1 (stereo not given)	-72*	?	?	/	/	-22%
Cc1ccc(N2C(=O)NC(=O)/C(=C/C=C/c3ccco3)C2=O)cc1	-98*	-16%	-27%	?	?	-25%
O=C(CSc1nc2ccccc2nc1Cc1ccc(Cl)cc1)NCCc1ccccc1	7	-18%	3%[46.1 µM]	/	/	-20%
CCCn1ccc2c(OCC(=O)Nc3ccccc3C(=O)OCC)cccc2c1=O	8	?	-19%[46.1 µM]	/	/	-28%
CC(C)c1cccc(-c2ccc3c(c2)S(=O)(=O)c2cccc(C(=O)NCc4ccccc4Cl)c2C3=O)c1	/	?	/	-4%	/	13µM*
Cc1ccc(C(c2nnnn2CC2CCCO2)N2CCN(c3cccc(C)c3C)CC2)cc1 (stereo not given)	32	/	?	11µM*!	?	?
CCCC[n+]1ccn(C2=C([O-])c3ccccc3C(=O)/C2=N\S(=O)(=O)c2ccc(Br)cc2)c1	-13	?	?	10µM*	?	98%
O=C(NC(=S)NNC(=O)c1cnccn1)c1ccc(F)cc1	-25	?	/	14µM*	/	?
CCCN(CCC)c1ncnc2nc[nH]c12	-88*	?	/	-5%	/	-27%
O=C(NCCc1cccs1)c1ccc(Cn2c(SCc3cccc(F)c3)nc3cccnc32)cc1	-5	-11%	/	/	?	-19%
SMILES	HCMV antiviral	VACV mCherry inh	LASV entry inh	HCV inhibitor	Marburg entry inh	Vaccinia Venus
COc1cc2c(cc1OC)CN(S(C)(=O)=O)CC2	-85*	8%	/	1%	/	-6%
CCc1ccccc1NC(=O)Cn1nnc(C(=O)OC)c1C(=O)OC	-1	-1%	-4%[46.1 µM]	/	-9%[46.1 µM]	0%
CCOC(CCNC(=O)c1cc2c(=O)[nH]c3ccccc3c2s1)OCC	6	/	/	-6%	/	/
CCSc1nc(C2CC2)cc(-c2ccco2)c1C#N	-11	/	5%	?	-4%	-22%
CC(C)CCNC(=O)c1ccc(Cn2c(SCC(N)=O)nc3ccccc3c2=O)cc1	-23	0%	-20%[46.1 µM]	/	/	4%
COc1ccccc1CNc1nc2cc(-c3ccccc3C)sc2c(=O)n1C	46	-14%	/	/	/	-2%
COc1ccc(-c2csc(N(CCCN(C)C)C(=O)c3ccc(C)cc3)n2)cc1	-22	-12%	0%[46.1 µM]	25µM*	?	?
CCOc1ccc(CC(=O)NC2CC(=O)N(c3cccc(F)c3)C2)cc1 (stereo not given)	-9	-8%	18%[46.1 µM]	/	/	-8%
COc1ccc(-c2csc3nc(-c4ccccc4OC)oc(=O)c23)cc1	-69*	?	-4%[46.1 µM]	-17%	?	?
Cc1ccc2c(n1)sc1c(=O)n(-c3cccc(C(F)(F)F)c3)nnc12	8	4%	?	/	-11%[46.1 µM]	-15%
Cc1ccccc1N1CCN(c2ncnc3scc(-c4cccs4)c23)CC1	-67*	/	-43%	10µM*	23µM*	/
O=C(N/N=C/c1cccnc1)c1ccccc1	?	/	/	11%	/	/
Cc1ccc2occ(-c3cc(-c4ccccc4)nc4c3COc3ccccc3-4)c(=O)c2c1	-4	-2%	19%[46.1 µM]	/	10%[46.1 µM]	2%
COc1ccc(-n2c(=O)c3c4c(sc3n(Cc3ccc(C(C)(C)C)cc3)c2=O)CCC4)c(OC)c1	?	-14%	?	/	?	-11%
Cc1ccccc1OCC(O)Cn1c2ccccc2c2ccccc21 (stereo not given)	18	-25%	?	7.9µM*	?	-24%
Cc1ccc(-c2nn(C)c(=O)c3ccccc23)cc1CNC(=O)/C=C/c1ccccc1	-14	-14%	21µM*	-53%	?	-17%
COC(=O)C1=C(C)NC(=O)/C1=C\c1cc(C)n(-c2ccccc2)c1C	-6	?	?	-15%	7.9µM*	-4%
CCOC(=O)c1ccc(NS(=O)(=O)c2cc3c4c(c2)CCN4C(=O)CC3)cc1	-81*	-2%	?	10%	-7%	-19%
Cc1ccccc1CC1C(=O)Nc2ccc(Br)cc21 (stereo not given)	?	4%	-4%[46.1 µM]	/	-1%[46.1 µM]	-10%
O=C(NCCc1nnc2n1CCN(Cc1cc3ccccc3o1)CC2)c1ccoc1	/	i	/	/	/	-11%
Cc1cc(N2CCN(C)CC2)nc2ccc(NC(=O)CCC(=O)N3CCN(c4ccc([N+](=O)[O-])cc4)CC3)cc12	-64*	?	-7%[46.1 µM]	11µM*	?	-29%
O=C(CN1CCC(n2nnc3cc(C(F)(F)F)ccc32)CC1)NCc1cccs1	-12	?	?	-19%	2.2µM*	-23%
Cc1ccccc1N(C(=O)c1snc(C(N)=O)c1N)C(C(=O)NC1CCCCC1)c1ccc(O)cc1 (stereo not given)	-33	?	11µM*	10µM*	?	-11%

Source: PubChem (National Center for Advancing Translational Sciences (NCATS))
